HCMV antiviral = qHTS Assay for inhibitors of the human cytomegalovirus (HCMV); activity change, negative = inhibition, % at 57.5 µM; 4.5% of 410,000 active; HFF cells, HCMV-luciferase reporter, 72 h; hits give low values; AID 1259415, 2018; in the data active = activity change below about -60%; inconclusive = no clear call, values can overlap the other calls; inactive = above about -39%
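Cell-based, HFFs, 1000 cells/well, 16 h 37C; cpds in DMSO + HCMV-luc, MOI 1 PFU/cell; 72 h 37C; OneGlo luminescence after 5 min RT; norm. to buffer vs Salinomycin 10uM.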
HCV inhibitor = qHTS Assay for Inhibitors of Hepatitis C Virus (HCV). Huh7.5.1 HCVcc-Cre infection, luciferase reporter, 44 h. Potency, µM (doses to about 41.8 µM), most hits filed as inhibitors. 3.4% of 340,000 active
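After 44 h co-culture of compound, cells and HCVcc-Cre (~0.5 moi), substrate is added for 15 min at room temperature and luciferase measured over 15 sec. Cells were seeded at 1,000/well and pre-cultured 4 h.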
FMDV antiviral = High Throughput Screening for Foot and Mouth Disease Virus Antivirals; FMDV antiviral cell-based qHTS; Potency, µM (doses to about 57.9 µM), usual class: inhibitors; 1.2% of 410,000 active; calls by dose curve; tested in HEK293T cells; also: read-out not given here; nearly all actives have a fitted effect of over 45% in size
Vaccinia mCherry = qHTS for Stage-Specific Inhibitors of Vaccinia Orthopoxvirus: mCherry Reporter Primary qHTS. Potency, µM (top dose mostly 36.5 µM), most hits filed as inhibitors. Vaccinia virus mCherry reporter infection, fluorescence. 0.63% of 310,000 active; calls by dose curve; tested in A549 cells; also: nearly all actives have a fitted effect of over 35% in size
FBPA Giardia inh = qHTS Assay for Inhibitors of Fructose-1,6-bisphosphate Aldolase from Giardia Lamblia. purified Giardia FBPA. 0.71% of 290,000 active. Potency, µM (top dose mostly 59.6 µM), usual class: inhibitors; also: nearly all actives have a fitted effect of over 55% in size
Target sequence (A8B2U2 whole entry, looked up): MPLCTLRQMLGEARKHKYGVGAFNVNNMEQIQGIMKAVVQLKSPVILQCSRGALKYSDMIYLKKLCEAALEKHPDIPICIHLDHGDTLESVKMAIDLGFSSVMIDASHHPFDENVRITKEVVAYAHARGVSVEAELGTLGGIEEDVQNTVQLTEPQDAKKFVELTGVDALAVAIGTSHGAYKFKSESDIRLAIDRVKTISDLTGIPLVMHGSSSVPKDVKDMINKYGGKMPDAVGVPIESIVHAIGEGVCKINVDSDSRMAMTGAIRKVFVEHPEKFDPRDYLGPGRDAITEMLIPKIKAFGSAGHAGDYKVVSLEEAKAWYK
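40 nM FBPA preincubated 10 min at RT with compound (up to 57.5 uM final), then substrate plus GAPDH/TPI/NAD/arsenate coupling and diaphorase/resazurin added. Fluorescence read after 20 min at RT, 525/598 nm.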
Vaccinia Venus = qHTS for Stage-Specific Inhibitors of Vaccinia Orthopoxvirus: Venus Reporter Primary qHTS; Vaccinia virus Venus reporter expression, fluorescence; Potency, µM (doses to about 36.5 µM), usual class: inhibitors; 0.46% of 330,000 active; AID 720580, 2013; calls by dose curve; tested in A549 cells; also: nearly all actives have a fitted effect of over 30% in size
A number is an active result; 0 = inactive; ? = inconclusive; - = no result shown; + = active, no number; ! = not active in a repeat; [ ] = remark or other dose. A selection: hits, their analogues and other compounds. The true share with any hit is near 7.5%. Unless noted, calls follow the shape of the dose curve; as a rule, active = well fitted curve in the direction sought with a large enough effect; inconclusive = small, poorly fitted or top-dose-only effect, or another doubt; inactive = no such curve, though single readings can be large; an effect the other way counts as inactive or inconclusive.

SMILES | HCMV antiviral | HCV inhibitor | FMDV antiviral | Vaccinia mCherry | FBPA Giardia inh | Vaccinia Venus
COCCN1CCN(c2cc(-c3ccccc3)nc3cc(-c4cccc(F)c4)nn23)CC1 | 0 | 10µM | 14µM | ? | 0 | ?
CC(C)Nc1nc(-c2ccccn2)nc(-c2ccccc2)c1C#N | -67 | 0 | 0 | 0 | 0 | 0
CCOCCCNC(=S)NCCCNc1nc2ccc(C)cc2cc1C#N | -91 | - | - | - | 0 | -
CCOc1ccc(CN2CCN(C(=O)c3ccccc3)CC2)cc1 | 0 | 11µM | ? | ? | 0 | ?
O=C(CSc1ccccc1C(=O)O)c1ccc([N+](=O)[O-])cc1 | 0 | 0 | 0 | - | 0 | -
CCc1ccc(S(=O)(=O)N(C(=O)Oc2ccccc2)c2ccc3oc(C)c(C(=O)OC)c3c2)cc1 | -71 | - | 0 | 0[7.34 µM] | - | 0[7.34 µM]
COc1ccc(NC(C)C(=O)N/N=C/c2ccccc2OCc2cccc(Br)c2)cc1 (stereo not drawn) | 0 | 11µM | 0 | 0 | 0 | 0
Cc1ccccc1Oc1cc(-n2ncc(Cl)c(Cl)c2=O)ncn1 | -105 | ? | 4.5µM | ? | 0 | 10µM
COc1ccc(N=C2S/C(=C\c3cc(C)n(C)c3C)C(=O)N2CC(C)C)cc1 | 0 | 10µM | 0 | ? | 0 | 0
Cc1ccc(OCc2nnc(SCC(=O)c3cccc([N+](=O)[O-])c3)n2C)cc1 | 0 | 8.9µM | 0 | 0 | 0 | 0
Cc1ccc(/C=N/NC(=O)c2ccccc2OCc2ccc(F)cc2)o1 | ? | 10µM | 0 | - | 0 | -
CCc1nn2c(=O)c(S(=O)(=O)Nc3cccc(F)c3)c(C)nc2s1 | 0 | 0 | 0 | 0 | 0 | 0
COC1(C#CC2C=CC(OC(C)=O)C(COC(C)=O)O2)CCCCC1 (stereo not drawn) | - | - | - | - | 0[12.9 µM] | -
Cc1ccc(/C=C2\C(=O)NC(=S)N(c3ccc(F)cc3)C2=O)o1 | 0 | 0 | 32µM | - | ? | -
CC1ON=C(c2cccc3ccccc23)N(C)C1=O (stereo not drawn) | 0 | - | 0 | 0 | - | 0
CC(=O)Nc1ccc(N2CCN(Cc3ccccc3)CC2)cc1 | - | 0 | 0 | - | 0 | -
S=C(NCCCN(Cc1ccc(Cl)cc1)c1ccc(Br)cn1)NCc1ccc2nc[nH]c2c1 | - | - | - | 0 | - | 0
COc1cccc(NC(=O)CSc2nnc(-c3cccs3)o2)c1 | 0 | - | 0 | 0[7.34 µM] | - | 0[7.34 µM]
C=CCN1C(=O)/C(=C/c2cccs2)C(=O)NC1=S | 0 | 0 | 0 | 0 | 0 | 0
COc1ccc(N2C(=O)[C@@H]3C[C@H]2CN3Cc2ccc3nccnc3c2)cc1Cl | - | - | 0 | 0 | - | 0
COc1cc(C(=O)NCc2cc3ccccc3n2C)cc(OC)c1OC | 0 | 0 | 0 | - | 0 | -
CC(C)(C)c1ccc(C(=O)NCc2cccnc2)cc1 | 0 | 0 | 0 | - | 0 | -
Cc1cc(O)c(C(=O)/C=C/c2cccc([N+](=O)[O-])c2)c(=O)o1 | 0 | 0 | 18µM | 0 | 0 | 0
O=C(CCn1c(=O)c2cccn2c2cccnc21)NCc1cccc(Br)c1 | -60.7 | - | 0 | 0 | - | 0
O=C(CSc1ccc([N+](=O)[O-])cc1)c1ccccc1 | -73 | 0 | 0 | 0 | - | 0
SMILES | HCMV antiviral | HCV inhibitor | FMDV antiviral | Vaccinia mCherry | FBPA Giardia inh | Vaccinia Venus
COC(=O)Cc1[nH]n(-c2ccccc2)c(=O)c1C=Nc1ccc(C)cc1 | ? | 0 | 0 | 0 | 0 | 0
O=C1NC(=O)N(CCc2ccc(F)cc2)C(=O)/C1=C/c1ccco1 | 0 | 0 | 0 | 0 | 0 | 0
COc1ccc(-c2noc(-c3ccc(N4CCN(C)CC4)c([N+](=O)[O-])c3)n2)cc1 | 0 | - | 0 | 0 | - | 0
Cc1cccc(N2CCN(C(=O)c3ccc4c(c3)c(C)c(C)n4C)CC2C)c1 (stereo not drawn) | +! | ? | 0 | 0 | - | 0
CCOC(=O)c1ccc(COC(=O)c2ccc3c(c2)-c2ccccc2C3=O)cc1 | ? | 0 | 0 | 0 | 0 | 0
COC(=O)c1c(C)oc2ccc(N(C(=O)c3ccncc3)S(=O)(=O)c3ccc(C)cc3)cc12 | - | ? | 0 | 10µM | 0 | ?
O=[N+]([O-])c1cccc2nc(-c3ccccc3)c(-c3ccccc3)nc12 | -101 | 0 | ? | 0 | 0 | 0
CCN1C(=O)N/C(=C/c2ccc(C)o2)C1=O | 0 | 0 | 0 | - | ? | -
CC[n+]1c2ccccc2cc2ccccc21 | - | - | - | 0 | - | 0
CCOC(=O)c1ccccc1NC(=O)C=C(C)C | 0 | 0 | 0 | 0 | 0 | 0
Cc1ccc(Cl)cc1N1CCN(S(=O)(=O)c2cn(C)c(C)n2)CC1 | 0 | - | 0 | 0 | - | 0
S=C(NCc1cccnc1)Nc1ccc(Oc2ccc(Cl)cc2)cc1 | -61 | ? | 0 | 0 | 0 | ?
NCCc1cc(O)c(O)cc1O | 0 | ? | 0 | 0 | 5.6µM | 0
CCN(CC)CCCNC(=O)c1oc2ccc(S(=O)(=O)N3CC(C)CC(C)C3)cc2c1C (stereo not drawn) | -98 | 22µM | 0 | ? | 0 | 0
O=C(c1ccccc1)N1CCN(c2cc(Cl)nc3cc(-c4cccc(Cl)c4)nn23)CC1 | 0 | - | ? | 0 | - | 0
CC(C)Oc1ccc(S(=O)(=O)N2CCOCC2)cc1NC(=O)c1cccc(S(=O)(=O)N2CCCC2)c1 | 0 | 0 | 0 | 0 | - | 0
Cc1noc(C)c1C(=O)N1CCC2(CC1)CCN(C(c1ccccc1)c1ccccc1)CC2 | - | - | 0 | - | 0 | -
COc1ccc2c3c([nH]c2c1)[C@H](CO)N(C(=O)C1CCCC1)CC31CCN(C(=O)c2ccncc2)CC1 | 0 | - | - | - | - | -
CCc1ccc(S(=O)(=O)N(C(C)=O)c2ccc3oc4c(c3c2)CCCC4)cc1 | -92 | - | 0 | 0 | - | 0
O=c1[nH]c2ccccc2n1CCCN1CCC(n2c(=O)[nH]c3cc(Cl)ccc32)CC1 | -79 | ? | ? | 0 | 0 | 0
O=C1CC(c2ccc(Cl)c([N+](=O)[O-])c2)c2ccc3ccccc3c2N1 (stereo not drawn) | 0 | ? | ? | 11µM | 0 | ?
CNc1ccc(/C=C2\C=Cc3ccccc32)cc1OC | - | - | - | 0 | - | 0
Cn1c(OCc2cccnc2)nc2c1c(=O)n(Cc1ccc(Br)cc1)c(=O)n2C | 0 | ? | ? | - | 0 | -
O=C1[C@H]2CCCC[C@H]2C(=O)N1CCCCN1CCN(c2nsc3ccccc23)CC1 | -61.4 | 0 | 0 | ? | - | 0
COc1ccc(/C=C2/Sc3ccc(C(=O)N4CCOCC4)cc3NC2=O)cc1OC | -69 | 0 | 0 | - | 0 | -
O=c1c(O)c(-c2ccc(O)cc2)oc2cc(O)cc(O)c12 | - | 6.3µM | 0 | 0 | 0 | 0
CC1CCCC(C)N1C(=O)COC(=O)C12CC3CC(CC(Cl)(C3)C1)C2 (stereo not drawn) | -63 | 0 | 0 | - | - | -
Cc1cc(N2CCN(C(=O)c3ccco3)CC2)n2nc(C)c(-c3ccccc3)c2n1 | 0 | 3.5µM! | ? | - | 0 | -

Compound activity: PubChem BioAssay, National Center for Advancing Translational Sciences (NCATS)
